G9a inh – inhibitors of human histone lysine methyltransferase G9a; 350,000 tested, 8.8% active; G9a H3K9 monomethylation, AlphaScreen, 2 h; Q96KQ7; Potency, µM (series often up to 102 µM), for the others: at the highest dose activity, negative = inhibition, usual class: inhibitors; note: % is set by controls: 0 for no effect and ±100 for the full control effect; nearly all actives have a fitted effect of over 75% in size
Target sequence (Q96KQ7 913-1193 limits assumed): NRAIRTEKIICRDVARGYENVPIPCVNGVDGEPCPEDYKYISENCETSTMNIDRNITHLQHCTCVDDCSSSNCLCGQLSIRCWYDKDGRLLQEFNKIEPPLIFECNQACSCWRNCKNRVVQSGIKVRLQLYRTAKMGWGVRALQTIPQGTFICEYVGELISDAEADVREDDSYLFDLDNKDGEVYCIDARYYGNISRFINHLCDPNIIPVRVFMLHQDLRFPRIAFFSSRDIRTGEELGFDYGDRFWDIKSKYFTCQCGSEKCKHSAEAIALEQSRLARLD
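Compounds were preincubated with 20 nM G9a for 15 min, after which biotinylated H3K9 peptide (500 nM) and SAM (20 uM) started a 2 h room-temperature reaction. Monomethylated product was quantified by antibody-based AlphaScreen chemiluminescence.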
BAZ2B inh – BAZ2B (human) inhibition | 360,000 tested, 4.4% active | AID 504333 | AlphaScreen BAZ2B-H3K14Ac peptide displacement | Q9UIF8 | Potency, µM (titrated, usually from 114 µM), for inactives: at the top dose activity change, negative = inhibition, actives largely listed as inhibitors; note: % is set by controls: 0 for no effect and ±100 for the full control effect; nearly all actives have a fitted effect of over 60% in size
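AlphaScreen displacement of biotin-H3(5-23)K14Ac peptide (50 nM final) from BAZ2B (50 nM final) in PBS pH 7.4, 0.01% Tween-20; complex preformed 30 min RT, then compounds (top 110 uM) 30 min RT, beads 20 min dark.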
GLS inhibitor – blocks human kidney-isoform glutaminase activity; GLS enzymatic activity, qHTS titration; O94925; Potency, µM (titrated, usually from 45.5 µM), inactives show at the top dose activity change, negative = inhibition, most hits filed as inhibitors; 410,000 tested, 0.21% active; AID 624170; note: % is set by controls: 0 for no effect and ±100 for the full control effect
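hKGA in 45 mM KH2PO4 (pH 8.2), 0.02% Tween-20 with compound, then 1mM L-Glutamine (stock as added) plus glutamate oxidase/HRP/Amplex red coupling mix. Fluorescence read initially and after 30 min at RT; signal change reflects glutamate formation.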
JMJD2A Tudor – JMJD2A Tudor domain (human) inhibition; AlphaScreen JMJD2A-Tudor / H3K4me3 peptide binding; O75164; Potency, µM (top dose mostly 114 µM), inactives show at the top dose activity change, negative = inhibition, most hits filed as inhibitors; AID 504339; 390,000 tested, 4.4% active; note: % is set by controls: 0 for no effect and ±100 for the full control effect; nearly all actives have a fitted effect of over 50% in size
HP1b binding inh – inhibitors of HP1-beta chromodomain binding to methylated histone tails; P83916; AlphaScreen HP1-beta / biotin-H3K9me3 peptide binding; Potency, µM (series often up to 114 µM), for the others: top-dose activity change, negative = inhibition, actives largely listed as inhibitors; 390,000 tested, 0.56% active; AID 540317; note: nearly all actives have a fitted effect of over 70% in size
Target sequence (P83916 whole entry, looked up): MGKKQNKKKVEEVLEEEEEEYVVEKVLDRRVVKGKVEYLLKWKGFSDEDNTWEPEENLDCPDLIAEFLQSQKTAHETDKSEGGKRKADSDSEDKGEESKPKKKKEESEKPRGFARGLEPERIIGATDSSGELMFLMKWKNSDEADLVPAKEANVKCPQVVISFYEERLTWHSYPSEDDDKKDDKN
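Compound inhibition of the preformed complex between 50 nM HP1-beta and 50 nM biotinylated H3K9me3 peptide was read by AlphaScreen. Buffer was PBS pH 7.4 with 0.01% Tween-20. Incubations ran 30 min at room temperature, with 10 ug/mL donor/acceptor beads.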
* marks the source's active call; other numbers are inactive results; [ ] = dose if it differs, or a comment. Shown are actives, neighbours in structure and some others; about 10% of the full set was active somewhere. Calls come from the whole dose curve; as a rule, active = well fitted curve in the direction sought with a large enough effect; inconclusive = small, poorly fitted or top-dose-only effect, or another doubt; inactive = no such curve, though single readings can be large; an effect the other way counts as inactive or inconclusive. Potency is the fitted concentration of half-maximal effect.

`COC(=O)c1ccc(S(=O)(=O)N2CCCCCC2)cc1` gave G9a inh 5%, BAZ2B inh 3%, GLS inhibitor 11%, JMJD2A Tudor 7% and HP1b binding inh 27%.
CC(=O)Nc1ccc(NC(=O)C(C)OC(=O)c2cccc(S(=O)(=O)N3CCCCCC3)c2)cc1 (stereo not given) was read as G9a inh -10%, BAZ2B inh -36%, GLS inhibitor -4%, JMJD2A Tudor -2% and HP1b binding inh 17%.
Cc1ccc(NS(=O)(=O)c2ccc(C)c(C(=O)N3CCN(C)CC3)c2)cc1 was read as G9a inh -3%, BAZ2B inh -5%, GLS inhibitor 1%, JMJD2A Tudor -17% and HP1b binding inh 42%.
For CCn1c(C)c(C)c2cc(C(=O)NC3CCCCCC3)ccc21 the results were G9a inh -6%, BAZ2B inh 35µM*, GLS inhibitor 7%, JMJD2A Tudor inconclusive and HP1b binding inh -19%[57 µM].
`COc1ccc(C2CC(C)(c3ccc(OC)cc3)Nc3ccccc3N2)cc1` (stereo not given) gave BAZ2B inh 22µM*, GLS inhibitor inconclusive, JMJD2A Tudor inconclusive and HP1b binding inh inconclusive.
`Cc1nnc(NC(=O)c2oc3ccccc3c2C)s1` gave G9a inh -22%, BAZ2B inh -4%, GLS inhibitor 15%, JMJD2A Tudor -7% and HP1b binding inh 28%.
For N#CC1=C(N)Nc2nc3ccccc3n2C1c1ccc(Cl)cc1 (stereo not given) the results were G9a inh 0.63µM*, BAZ2B inh 0%, GLS inhibitor 19%, JMJD2A Tudor -15% and HP1b binding inh 23%.
Cc1cc(NC(=O)CN2C(=O)CC(c3ccco3)Sc3ccccc32)no1 (stereo not given) was read as G9a inh 13µM*, BAZ2B inh -30%, GLS inhibitor -11%, JMJD2A Tudor inconclusive and HP1b binding inh -11%.
For Cn1c(C(=O)NCc2ccco2)cc2c(=O)[nH]c3ccccc3c21 the results were G9a inh -1%[59 µM], BAZ2B inh -8%, GLS inhibitor -24%, JMJD2A Tudor 100µM* and HP1b binding inh 47%.
Screening COc1ccc(-c2ccc(N(C)C)cc2)cc1[C@H]1[C@@H]2C=CCC[C@@]2(C)C(=O)N1Cc1ccccc1 returned G9a inh inconclusive, BAZ2B inh 7.9µM*, GLS inhibitor 3%, JMJD2A Tudor 14µM* and HP1b binding inh inconclusive.
O=C(NC1CS(=O)(=O)CC1NCc1ccccc1)c1ccccc1 (stereo not given) was read as G9a inh 15%[59 µM], BAZ2B inh 12%, GLS inhibitor -8%, JMJD2A Tudor 0% and HP1b binding inh 44%.
CCC(C)C(=O)Nc1nc(C)c(-c2csc(Nc3ccc(Cl)cc3)n2)s1 (stereo not given) was read as G9a inh 2%[0.501 µM], BAZ2B inh inconclusive, GLS inhibitor -1%, JMJD2A Tudor inconclusive and HP1b binding inh -23%.
Screening O=C(/C=C/c1ccco1)c1ccc(NC(=O)C23CC4CC(CC(C4)C2)C3)cc1 returned G9a inh 4.5µM*, BAZ2B inh 35µM*, GLS inhibitor -7%, JMJD2A Tudor inconclusive and HP1b binding inh inconclusive.
`CCOC(=O)N1CCN(S(=O)(=O)CCNC(=O)c2cccc(OC)c2)CC1` gave G9a inh 50µM*, BAZ2B inh -1%, GLS inhibitor 4%, JMJD2A Tudor 0% and HP1b binding inh 22%.
For Cc1cc(C)c(S(=O)(=O)NCC(c2ccc(N(C)C)cc2)N2CCc3ccccc32)c(C)c1 (stereo not given) the results were G9a inh 11µM*, BAZ2B inh 3.2µM*, GLS inhibitor 9%, JMJD2A Tudor 13µM* and HP1b binding inh inconclusive.
Screening O=C(CNC(=O)c1ccc(F)cc1)NCc1ccc(S(=O)(=O)N2CCOCC2)cc1 returned G9a inh -9%, BAZ2B inh 4%, GLS inhibitor -7%, JMJD2A Tudor -7% and HP1b binding inh 19%.
CC(NC(=O)Nc1ccc(O)cc1)(C(F)(F)F)C(F)(F)F was read as G9a inh 11µM*, BAZ2B inh 1%, GLS inhibitor 43%, JMJD2A Tudor -16% and HP1b binding inh 4%.
CCc1ccc[n+](-c2[nH]c(=O)sc2/C=N/N=C(\[O-])c2ccncc2)c1 was read as G9a inh 40µM*, BAZ2B inh inconclusive, GLS inhibitor 8%, JMJD2A Tudor -12% and HP1b binding inh 24%.
COc1ccc(NC(=O)C(OC(=O)c2ccc([N+](=O)[O-])o2)c2ccccc2)cc1Cl (stereo not given) was read as G9a inh inconclusive, BAZ2B inh inconclusive, GLS inhibitor 6%, JMJD2A Tudor inconclusive and HP1b binding inh -14%.
Screening OC(COc1ccc(Cl)cc1)CN1CCC(Cc2ccccc2)CC1 (stereo not given) returned G9a inh 28µM*, BAZ2B inh -18%, GLS inhibitor 1%, JMJD2A Tudor -18% and HP1b binding inh 54%.
For Brc1ccc(N/N=C(/N=Nc2nn[nH]n2)c2ccccc2)cc1 the results were G9a inh 11µM*, BAZ2B inh 11µM*, GLS inhibitor 19%, JMJD2A Tudor 13µM* and HP1b binding inh 13µM*.
Screening CCc1nnc(NC(=O)C2CCCN(C(=O)c3ccoc3)C2)s1 (stereo not given) returned JMJD2A Tudor -16% and HP1b binding inh 34%.
Screening O=c1[nH]c(/C=C/c2ccccc2)c([N+](=O)[O-])c(=O)[nH]1 returned G9a inh -45%, BAZ2B inh -4%, GLS inhibitor 0%, JMJD2A Tudor -14% and HP1b binding inh 20%.
Cc1ccc(C(C)C)c(OCC(=O)Nc2nc3c(s2)CCCC3)c1 was read as G9a inh 4%[59 µM], BAZ2B inh 2%, GLS inhibitor -10%, JMJD2A Tudor -14% and HP1b binding inh 66%.
CC(C)c1cnc2c(c1SCC(=O)c1ccccc1)c(=O)n(C)c(=O)n2C was read as G9a inh 13%[59 µM], BAZ2B inh -7%, GLS inhibitor -1%, JMJD2A Tudor -22% and HP1b binding inh 24%[57 µM].
`Cc1c(C(=O)N(Cc2ccncc2)CC2CCCO2)oc2c(F)cccc12` (stereo not given) gave BAZ2B inh -9%, GLS inhibitor 10%, JMJD2A Tudor -21% and HP1b binding inh 28%.
Screening CCCN1CCC(=NNc2ccc(S(=O)(=O)N(CC)CC)cc2[N+](=O)[O-])CC1 returned G9a inh 35µM*, BAZ2B inh inconclusive, GLS inhibitor 0%, JMJD2A Tudor inconclusive and HP1b binding inh inconclusive.
For C/C(=N\NC(=O)c1cccc(F)c1)c1ccc(NC(=O)Cc2ccccc2)cc1 the results were G9a inh 24%, BAZ2B inh -12%, GLS inhibitor 4%, JMJD2A Tudor -22% and HP1b binding inh 26%.
For CC1(C)Cc2ccccc2C2CC(O)C(=O)N21 (stereo not given) the results were G9a inh 22µM*, BAZ2B inh -30%, GLS inhibitor 0%, JMJD2A Tudor 89µM* and HP1b binding inh -13%.
For O=[N+]([O-])c1ccccc1Oc1cnc2ccccc2n1 the results were G9a inh 9%, BAZ2B inh -2%, GLS inhibitor 6%, JMJD2A Tudor -9% and HP1b binding inh 23%.
COc1ccc(C2(CNC(=O)c3ccccc3[N+](=O)[O-])CCOCC2)cc1 was read as G9a inh 40µM*, BAZ2B inh -7%, GLS inhibitor 1%, JMJD2A Tudor -12% and HP1b binding inh 42%.
